The supplement of paper PMC10981050
“And” between values parts separate entries of the source, which are not always exact repeats. Identical values can stand only once. Counter-ions that a name gives are not always drawn.

The compounds below were run on K562 (assay: cell viability relative to vehicle control; higher = less cytotoxic). Settings: 10 µM; SRSF2 genotype: SRSF2 P95H/wt.
Method in brief: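 Mutant clones made by CRISPR editing and their isogenic wild-type counterparts, from four leukaemia lines, were exposed to a single 10 µM dose of each library compound for 48 h. The supernatant was then removed and CellTiter-Glo luminescence was read. Viability was reported as percent of the on-plate vehicle control.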

Row | SMILES | cell viability
1 | OCC(O)C(O)C(O)C(O)CO (stereo unspecified) [Allitol] | 111% and 98.4%
2 | CCCCC[C@](C)(O)/C=C/[C@@H]1[C@@H](C/C=C\CCCC(=O)O)[C@@H](O)C[C@H]1O [Carboprost] | 110% and 101%
3 | Cc1cc(C)nc(NS(=O)(=O)c2ccc(NC(=S)NC(=O)COc3ccc(Br)cc3Cl)cc2)n1 | 91.4% and 83.1%
4 | Cc1nc2cc(F)c(F)cc2n1-c1cncc(Nc2ccc(C(F)(F)F)cc2)n1 | 10.5% and 26.5%
5 | NC(=O)N/N=C/c1ccc([N+](=O)[O-])o1 [Nitrofurazone (Nitrofural)] | 98.5% and 94.8%
6 | COc1ccc2cc([C@H](C)C(=O)O)ccc2c1 [Naproxen Sodium] | 99.4% and 104%
7 | C[C@H]1O[C@@H](n2cc(F)c(=O)[nH]c2=O)[C@H](O)[C@@H]1O [Doxifluridine] | 102% and 95%
8 | Clc1cccc(Cl)c1NC1=NCCN1 [Clonidine hydrochloride (Catapres)] | 98.5% and 103%
9 | Cc1ccc(-c2nn(C(C)(C)C)c3ncnc(N)c23)cc1 | 64.5% and 82.4%
10 | CC(=O)OCCc1ccc(O)c(O)c1 [Hydroxytyrosol Acetate] | 93.5% and 95.4%
11 | CCCCCCCC(=O)N[C@H](CN1CCCC1)[C@H](O)c1ccc2c(c1)OCCO2 [Eliglustat (Tartrate)] | 95.2% and 103%

Same assay, conditions: 10 µM; SRSF2 genotype: SRSF2 wt/wt

Row | SMILES | cell viability [%]
12 | CC1(C)CCC[C@](C)([C@H]2CC[C@]3(C)[C@@H]2[C@H](O)C[C@@H]2[C@@]4(C)CC[C@H](O)C(C)(C)[C@@H]4[C@@H](O)C[C@]23C)O1 [Panaxatriol] | 97.5
13 | COc1cc2c(cc1OC)[C@@H]1Cc3ccc(OC)c(OC)c3CN1CC2 [Tetrahydropalmatine hydrochloride] | 95.6
14 | CCCCCCCCOc1ccccc1C(=O)Nc1ccc(C(=O)OCC[N+](C)(CC)CC)cc1 [Otilonium Bromide] | 92.3
15 | CC(CCc1ccccc1)NCC(=O)c1ccc(O)c(C(N)=O)c1 (stereo unspecified) [Labetalone hydrochloride] | 108
16 | COC1(c2sc3c(N4CCOCC4)nc(-c4cnc(N)nc4)nc3c2C)COC1 | 40.3
17 | CC(=O)N1CCN(c2ccc(OCC3COC(Cn4ccnc4)(c4ccc(Cl)cc4Cl)O3)cc2)CC1 (stereo unspecified) [Ketoconazole] | 62.4
18 | CC(C)=CCOc1ccc(/C=C/C(=O)c2ccc(OCC=C(C)C)cc2OCC(=O)O)cc1 [Sofalcone] | 107
19 | CC(C)=CCC[C@](C)(O[C@@H]1O[C@H](CO)[C@@H](O)[C@H](O)[C@H]1O)[C@H]1CC[C@]2(C)[C@@H]1[C@H](O)C[C@@H]1[C@@]3(C)CC[C@H](O)C(C)(C)[C@@H]3[C@@H](O[C@@H]3O[C@H](CO)[C@@H](O)[C@H](O)[C@H]3O[C@@H]3O[C@@H](C)[C@H](O)[C@@H](O)[C@H]3O)C[C@]12C [Ginsenoside Re] | 101
20 | CC(=O)c1cc2c(o1)C(=O)c1ccccc1C2=O [Napabucasin] | 0.39
21 | C/C=C(\C)C(=O)OC1c2c(ccc3ccc(=O)oc23)OC(C)(C)C1OC(=O)/C(C)=C/C (stereo unspecified) [Praeruptorin B] | 90.4
22 | CN(C)CCCNC(=O)c1ccc(-c2cc(O)c3ncccc3c2)cc1 | 47.3
23 | O=c1ncccn1[C@@H]1O[C@H](CO)[C@@H](O)[C@H]1O [Zebularine] | 82.2
24 | C/C=C(/C)C(=O)OC(C)(C)[C@@H]1Cc2c(ccc3ccc(=O)oc23)O1 [Columbianadin] | 99.2
25 | CCc1c(C(=O)NCCc2ccc(N3CCCCC3)cc2)[nH]c2ccc(Cl)cc12 | 111
26 | COc1cccc(-c2cc(=O)c3ccccc3o2)c1N | 95.6
27 | CC/C=C(\C(=O)N[C@@H]1C(=O)N2C(C(=O)OCOC(=O)C(C)(C)C)=C(COC(N)=O)CS[C@H]12)c1csc(N)n1 [Cefcapene Pivoxil Hydrochloride] | 109
28 | CO/N=C(\C(=O)N[C@@H]1C(=O)N2C(C(=O)OCOC(=O)C(C)(C)C)=C(/C=C\c3scnc3C)CS[C@H]12)c1csc(N)n1 [Cefditoren pivoxil] | 101
29 | COc1cc2c(=O)c(-c3ccc(O)cc3)coc2cc1O [Glycitein] | 102
30 | S=c1nc[nH]c2nc[nH]c12 [6-Mercaptopurine (6-MP) Monohydrate] | 39.7
31 | COc1ccccc1C(=O)Nc1cc2c(cc1N1CCCC1)n(C)c(=O)n2C | 92

Row | SMILES | cell viability [%]
32 | C[C@H]1[C@H](C)CC[C@]2(C(=O)O[C@@H]3O[C@H](CO[C@@H]4O[C@H](CO)[C@@H](O[C@@H]5O[C@H](C)[C@H](O)[C@@H](O)[C@H]5O)[C@H](O)[C@H]4O)[C@@H](O)[C@H](O)[C@H]3O)CC[C@]3(C)C(=CC[C@@H]4[C@@]5(C)C[C@@H](O)[C@H](O)[C@@](C)(CO)[C@@H]5CC[C@]43C)[C@H]12 [Asiaticoside] | 101
33 | O=C1N=C(N2CCOCC2)CN1c1ccc(Cl)cc1 | 94.4
34 | Cc1ncc(COP(=O)(O)O)c(C=O)c1O [Pyridoxal phosphate] | 105
35 | COc1c(N2C[C@@H]3CCCN[C@@H]3C2)c(F)cc2c(=O)c(C(=O)O)cn(C3CC3)c12 [Moxifloxacin] | 90.2
36 | C=CC(=O)Nc1cccc(Nc2nc(Nc3ccc(OCCOC)cc3)ncc2F)c1 | 73.4
37 | COC(=O)N[C@H](C(=O)N1CCC[C@H]1c1ncc(-c2ccc(-c3ccc(-c4cnc([C@@H]5CCCN5C(=O)[C@@H](NC(=O)OC)C(C)C)[nH]4)cc3)cc2)[nH]1)C(C)C [Daclatasvir Digydrochloride] | 75.9
38 | Cc1coc2c1C(=O)C(=O)c1c-2ccc2c(C)cccc12 [Tanshinone I] | 41.4
39 | CC(C)=CCCC(C)=CCCC(C)=CCCC(C)=CCC1=C(C)C(=O)c2ccccc2C1=O [Vitamin K2] | 102
40 | C=CC(=O)N1CCC(Oc2cc3c(Nc4ccc(Cl)c(Cl)c4F)ncnc3cc2OC)CC1 [Poziotinib (HM781-36B)] | 65.6
41 | OCC(O)C(O)C(O)C(O)CO (stereo unspecified) [Allitol] | 111
42 | CCCCC[C@](C)(O)/C=C/[C@@H]1[C@@H](C/C=C\CCCC(=O)O)[C@@H](O)C[C@H]1O [Carboprost] | 102
43 | Cc1cc(C)nc(NS(=O)(=O)c2ccc(NC(=S)NC(=O)COc3ccc(Br)cc3Cl)cc2)n1 | 85.5
44 | Cc1nc2cc(F)c(F)cc2n1-c1cncc(Nc2ccc(C(F)(F)F)cc2)n1 | 28
45 | NC(=O)N/N=C/c1ccc([N+](=O)[O-])o1 [Nitrofurazone (Nitrofural)] | 96.7
46 | COc1ccc2cc([C@H](C)C(=O)O)ccc2c1 [Naproxen Sodium] | 96.2
47 | C[C@H]1O[C@@H](n2cc(F)c(=O)[nH]c2=O)[C@H](O)[C@@H]1O [Doxifluridine] | 92.1
48 | Clc1cccc(Cl)c1NC1=NCCN1 [Clonidine hydrochloride (Catapres)] | 105
49 | Cc1ccc(-c2nn(C(C)(C)C)c3ncnc(N)c23)cc1 | 63.5
50 | CC(=O)OCCc1ccc(O)c(O)c1 [Hydroxytyrosol Acetate] | 104
51 | CCCCCCCC(=O)N[C@H](CN1CCCC1)[C@H](O)c1ccc2c(c1)OCCO2 [Eliglustat (Tartrate)] | 99.4
